The supplement of paper PMC12645437, “Orthogonal IMiD-Degron Pairs Induce Selective Protein Degradation in Cells” (ACS Chemical Biology, 2025)
Over roughly 8,300 sequences, “log2 fold change of degron read counts, EGFP-low vs EGFP+ sorted cells (limma voom), compound-induced degradation” has its median near -1.1; the highest 2% begin near 3.2. The list comes from a sample in which the highest values are over-represented; it also holds similar and randomly drawn sequences.

T1: CRBN, Q96SW2
T1 chain: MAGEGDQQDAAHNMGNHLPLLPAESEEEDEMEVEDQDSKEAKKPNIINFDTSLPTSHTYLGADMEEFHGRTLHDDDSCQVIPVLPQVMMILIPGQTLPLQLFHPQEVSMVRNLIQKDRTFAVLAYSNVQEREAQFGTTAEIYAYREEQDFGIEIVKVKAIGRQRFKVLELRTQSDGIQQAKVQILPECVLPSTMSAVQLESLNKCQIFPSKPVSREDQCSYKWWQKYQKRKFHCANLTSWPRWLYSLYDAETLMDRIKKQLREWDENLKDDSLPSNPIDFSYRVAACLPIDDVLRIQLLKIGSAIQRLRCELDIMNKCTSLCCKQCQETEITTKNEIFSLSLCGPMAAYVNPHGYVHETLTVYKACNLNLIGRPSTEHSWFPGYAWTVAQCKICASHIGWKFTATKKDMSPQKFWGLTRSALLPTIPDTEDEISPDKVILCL


Target: T1, CRBN, Q96SW2
Assay: log2 fold change of degron read counts, EGFP-low vs EGFP+ sorted cells (limma voom), compound-induced degradation; higher = more compound-induced degradation of the degron-EGFP fusion; degrons are variants of IKZF1/3 zinc finger 2; compound dose not given here
Conditions: Jurkat, 18 h
[1] = compound: compound 19 (5-tert-butyl-thalidomide)
[2] = compound: compound 22 (5-morpholino-thalidomide)
[3] = compound: compound 33 (diphenyl IMiD analogue)
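Further: pooled lentiviral library of zinc finger degron-EGFP fusions in mCherry-positive Jurkat cells, FACS-sorted after compound exposure, with degron abundance counted by next-generation sequencing.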

Row | Sequence | log2 fold change of degron read counts [1] | log2 fold change of degron read counts [2] | log2 fold change of degron read counts [3] | log2 fold change of degron read counts (compound: thalidomide)
1 | FTCDVCGALFTQKGNLLRHIKL [46F_47T_49D_50V_52G_53A_54L_55F_67L_, Q9UKT9] | -1.7 | -2.19 | -1.1 | -1.72
2 | FTCPVCGAAFTQKGNLLRHIKL [46F_47T_49P_50V_52G_53A_54A_55F_67L_, Q9UKT9] | 2.3 | 3.11 | 2.78 | 3
3 | FDCEVCGAAFTQKGNLLRHIKL [46F_47D_49E_50V_52G_53A_54A_55F_67L_, Q9UKT9] | 2.09 | 0.14 | 0.426 | 1.14
4 | FSCEVCGAAFTQKGNLLRHIKL [46F_47S_49E_50V_52G_53A_54A_55F_67L_, Q9UKT9] | 3.6 | 3.21 | 2.57 | 2.01
5 | FTCNVCGAAFTQKGNLLRHIKL [46F_47T_49N_50V_52G_53A_54A_55F_67L_, Q9UKT9] | 0.179 | 1.08 | 1.44 | 1.29
6 | FKCEVCGAAFTQKGNLLRHIKL [46F_47K_49E_50V_52G_53A_54A_55F_67L_, Q9UKT9] | 2.13 | -0.688 | -1.68 | 0.479
7 | FTCEVCGAAFTQKGNLLRHIKL [46F_47T_49E_50V_52G_53A_54A_55F_67L_, Q9UKT9] | 2.8 | 3.24 | 2.06 | 3.05
8 | LTCPICGFPCTQKGNLLRHIKL [46L_47T_49P_50I_52G_53F_54P_55C_67L_, Q9UKT9] | 0.155 | 1.3 | 1.14 | 1.64
9 | FDCPICGHEFTQKGNLLRHIKL [46F_47D_49P_50I_52G_53H_54E_55F_67L_, Q9UKT9] | -3 | -2.96 | -2.14 | -2.07
10 | FVCNQCGHVFTQKGNLLRHIKL [46F_47V_49N_50Q_52G_53H_54V_55F_67L_, Q9UKT9] | -2.66 | -3.07 | -2.27 | -2.93
11 | FMCEICGRFFTQKGNLLRHIKL [46F_47M_49E_50I_52G_53R_54F_55F_67L_, Q9UKT9] | -2.5 | -2.11 | -1 | -1.98
12 | FSCDVCGAMFTQKGNLLRHIKL [46F_47S_49D_50V_52G_53A_54M_55F_67L_, Q9UKT9] | 0.106 | -0.592 | -0.74 | -1.71
13 | FQCDICGAAFTQKGNLLRHIKL [46F_47Q_49D_50I_52G_53A_54A_55F_67L_, Q9UKT9] | 1.74 | 2.51 | 0.983 | 3.01
14 | FWCDICGAAFTQKGNLLRHIKL [46F_47W_49D_50I_52G_53A_54A_55F_67L_, Q9UKT9] | 3.12 | 3.67 | 1.49 | -0.516
15 | FMCDICGAAFTQKGNLLRHIKL [46F_47M_49D_50I_52G_53A_54A_55F_67L_, Q9UKT9] | 0.96 | 1.45 | 2.6 | 0.343
16 | FYCDICGAAFTQKGNLLRHIKL [46F_47Y_49D_50I_52G_53A_54A_55F_67L_, Q9UKT9] | 3.37 | 3.23 | 2.4 | -0.554
17 | FACDICGAAFTQKGNLLRHIKL [46F_47A_49D_50I_52G_53A_54A_55F_67L_, Q9UKT9] | 3.42 | 2.04 | -0.474 | -0.517
18 | FCCDICGAAFTQKGNLLRHIKL [46F_47C_49D_50I_52G_53A_54A_55F_67L_, Q9UKT9] | 2.88 | 2.17 | 0.975 | 0.534
19 | FVCDICGAAFTQKGNLLRHIKL [46F_47V_49D_50I_52G_53A_54A_55F_67L_, Q9UKT9] | 0.447 | 2.48 | 1.33 | 1.87
20 | FICDICGAAFTQKGNLLRHIKL [46F_47I_49D_50I_52G_53A_54A_55F_67L_, Q9UKT9] | -0.22 | 2.29 | 1.39 | 1.5
21 | FRCDICGAAFTQKGNLLRHIKL [46F_47R_49D_50I_52G_53A_54A_55F_67L_, Q9UKT9] | 1.51 | 1.47 | 2.34 | 1.21
22 | FSCDVCGAIFTQKGNLLRHIKL [46F_47S_49D_50V_52G_53A_54I_55F_67L_, Q9UKT9] | -0.277 | -1.23 | -0.103 | -1.43
23 | FCCEICGREFTQKGNLLRHIKL [46F_47C_49E_50I_52G_53R_54E_55F_67L_, Q9UKT9] | -2.44 | -2.4 | -1.78 | -1.56
24 | FNCPICGRDFTQKGNLLRHIKL [46F_47N_49P_50I_52G_53R_54D_55F_67L_, Q9UKT9] | -1.89 | -1.85 | -1.07 | -1.09
25 | FSCSVCGHQFTQKGNLLRHIKL [46F_47S_49S_50V_52G_53H_54Q_55F_67L_, Q9UKT9] | -2.44 | -3.11 | -2.86 | -2.7
26 | LCCEICGFECTQKGNLLRHIKL [46L_47C_49E_50I_52G_53F_54E_55C_67L_, Q9UKT9] | -0.329 | -0.269 | -0.566 | 0.603
27 | FHCNQCGAKFTQKGNLLRHIKL [46F_47H_49N_50Q_52G_53A_54K_55F_67L_, Q9UKT9] | -1.43 | -1.66 | -2.35 | -1.73
28 | FLCDVCGAAFTQKGNLLRHIKL [46F_47L_49D_50V_52G_53A_54A_55F_67L_, Q9UKT9] | -0.47 | -1.3 | 0.2 | -0.799
